“And” between values parts separate entries of the source, which are not always exact repeats. Equal entries are not always repeated. About 83,000 compounds went through this panel and 20% of them were active in at least one assay; those are over-represented in the sample as a whole.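 96-well plates, one dose, 48 hours. Percent growth reported; active if below 10.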 The source made the active and inactive calls.
These compounds were tested on SK-MEL-28 melanoma (assay: NCI-60 one-dose screen, 48 h (100 = growth as untreated, 0 = no growth, -100 = all killed)). Conditions: 10 µM.
Protocol: Growth inhibition of the SK-MEL-28 human tumor cell line is measured as a screen for anti-cancer activity. Cells are grown in 96 well plates and exposed to the test compound for 48 hours. Compounds are tested at a single concentration, which is 10^-5 M for most compounds. The reported endpoint is percent growth (GI% or GIPRCNT), where numbers from 0 - 100% represent growth inhibition, and numbers from -100% - 0 represent cell death. For example, a value of 40 represents 60% growth inhibition. A value of 0 means no net growth occurred over the course of the experiment. A value of -40 indicates 40% of cells at the beginning of the experiment died by the end of the experiment. A value of -100 means all cells are dead at the end of the experiment.
NCI-60 Human Tumor Cell Lines Screen was performed using the standard one-dose NCI protocol, which is described in more detail at https://dtp.cancer.gov/discovery_development/nci-60/default.htm.
Compounds with GIPRCNT values below 10 were considered active. Activity score was based on GIPRCNT using the following formula: […]
Score is 0 for GIPRCNT values of 100 or above, 50 for GIPRCNT values of 0, and 100 for GIPRCNT values of -100.

Compound | growth
S=C(SSC(=S)N1CCCCC1)N1CCCCC1 | 105% (inactive)
COc1ccc(OC)c(/C=C/[N+](=O)[O-])c1 | -20% (active)
NCCc1ccc(OCc2ccccc2)c(OCc2ccccc2)c1 | 97.3% (inactive)
COc1ccccc1/C=C(/C)[N+](=O)[O-] | 83.3% (inactive) and 116% (inactive)
CCC(=O)OC1CCn2c1nc1c2C(=O)C(C)=C(N2CC2)C1=O (stereo not drawn) | -42.1% (active)
CC[n+]1c(-c2ccccc2)c2cc(N)ccc2c2ccc(N)cc21 | -42.9% (active)
Oc1cc[c]([Hg][Cl])cc1 | 74.5% (inactive)
Cc1cc(N=Nc2ccccc2C)ccc1N | 99.4% (inactive)
CC(=O)O[C@H]1C[C@@H]2OC3C=C(C)CCC3(C)[C@@]1(C)[C@@]21CO1 (stereo partly drawn) | -24.3% (active) and -29.8% (active)
CN1CCN(c2ccc([N+](=O)[O-])c3no[n+]([O-])c23)CC1 | 17.3% (inactive)
O=C1c2ccccc2C(=O)C(Cl)C1Cl (stereo not drawn) | 87.9% (inactive)
CCOC(=O)C(NC(=O)C(Cc1ccc(N(CCCl)CCCl)cc1)NC(C)=O)C(C)C (stereo not drawn) | 101% (inactive)
CC1=C2C(=O)[C@H]3[C@@H](CC=C4C[C@@H](O)CC[C@@]43C)[C@@H]2CC[C@]12O[C@@H]1C[C@H](C)CN[C@H]1[C@H]2C | 118% (inactive)
COc1cccc2c1cc([N+](=O)[O-])c1c(C(=O)O)cc3c(c12)OCO3 | 99.8% (inactive)
CCCCCCCCCCCC1CCCC(C)N1 (stereo not drawn) | 96.7% (inactive)
Oc1cccc2cccnc12 | 97.2% (inactive) and 107% (inactive) and 106% (inactive)
Cc1ccc(C(=O)OC(C(=O)O)C(OC(=O)c2ccc(C)cc2)C(=O)O)cc1 (stereo not drawn) (tested in a mixture with another compound) | 57.7% (inactive)

Same assay, conditions: 100 µM

Compound | growth
S=C(SSC(=S)N1CCCCC1)N1CCCCC1 | -41.6% (active)

Reference: PubChem BioAssay (NCI)
